# High-throughput results as filed in PubChem BioAssay.
# IL-1B inflam inh – qHTS for Inhibitors of Inflammasome Signaling: IL-1-beta AlphaLISA Primary Screen | activity change, % at 57.5 µM | THP-1 LPS/ATP IL-1B secretion, AlphaLISA, 16 h; hits give low values | AID 743279, 2014 | 4.7% of 360,000 active; in the data active = activity change below about -50%; inconclusive = mostly about -30% to -49%
#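 Secreted IL-1B measured by AlphaLISA bead assay after 16 h compound exposure of THP-1 cells; compounds (final up to 57.5 uM) added 1 h before LPS (250 ng/mL) and ATP (1.25 mM) stimulation; lower signal means less secretion.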
# HT1080 IDH1KD tx – qHTS for induction of synthetic lethality in tumor cells producing 2HG: qHTS for the HT-1080-IDH1KD cell line | HT-1080 IDH1 knockdown viability, ATP luminescence, 48 h | Potency, µM (highest dose often 46.1 µM), for inactives: at the highest dose activity, negative = toxicity, most hits filed as cytotoxic | 2% of 360,000 active;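 note: potency is the fitted concentration of half-maximal effect; 0% = DMSO wells and -100% = cell-free medium wells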
#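 % activity derives from luminescence (CellTiter-Glo), normalised to DMSO and no-cell wells. HT-1080-IDH1KD cells, 750/well, had 48 h compound exposure at 37 °C.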
# DT40 TDP1 no CPT – qHTS for Inhibitors of human tyrosyl-DNA phosphodiesterase 1 (TDP1): qHTS in cells in absence of CPT. 15% of 420,000 active. DT40 Tdp1-/- hTDP1 cells, no CPT, ATP luminescence, 48 h. Potency, µM (titrated, usually from 46.2 µM), without a hit: at the top dose activity change, negative = growth inhibition, usual class: inhibitors; note: potency is the fitted concentration of half-maximal effect; nearly all actives have a fitted effect of over 55% in size
#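 No-CPT arm: Tdp1-/-;hTDP1 DT40 cells (400/well) plus compounds, incubated ≥48 hr at 37 °C. Readout CellTiter-Glo luminescence.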
# TDP1 cell CPT – qHTS for Inhibitors of human tyrosyl-DNA phosphodiesterase 1 (TDP1): qHTS in cells in presence of CPT; chicken DT40 Tdp1-/-;hTDP1 cells + 20 nM CPT, ATP luminescence, 48 h; 12% of 420,000 active; AID 686979, 2013; Potency, µM (doses to about 46.2 µM), without a hit: top-dose activity change, negative = growth inhibition, hits mostly inhibitors; note: potency is the fitted concentration of half-maximal effect; nearly all actives have a fitted effect of over 55% in size
#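 Chicken DT40 Tdp1-/- cells complemented with human TDP1, 400 cells/well, exposed to compounds plus 20 nM camptothecin for at least 48 h at 37 C; viability read as ATP content by CellTiter-Glo luminescence.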
# ELG1 repair inh – qHTS screen for small molecules that inhibit ELG1-dependent DNA repair in human embryonic kidney (HEK293T) cells expressing luciferase-tagged ELG1. 2.3% of 330,000 active. AID 504467, 2011. Potency, µM (doses to about 46.1 µM), inactives show top-dose activity change, negative = inhibition, actives largely listed as inhibitors. HEK293T ELG1-luciferase reporter, luminescence, 16 h; DNA damage induced by 5-fluorouridine; note: potency is the fitted concentration of half-maximal effect; nearly all actives have a fitted effect of over 55% in size
#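 5-Fluorouridine DNA damage + compound/DMSO, 2,000 cells/well, 16 h, 37 °C/5% CO2. ONE-Glo, 30 min RT, luminescence. Readout = decrease in reporter signal.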
# HT1080-NT tox – qHTS for induction of synthetic lethality in tumor cells producing 2HG: qHTS for the HT-1080-NT fibrosarcoma cell line | HT-1080-NT fibrosarcoma viability, CellTiter-Glo ATP luminescence, 48 h | AID 686970, 2013 | 1.6% of 360,000 active | Potency, µM (top dose mostly 46.1 µM), without a hit: at the highest dose activity, negative = less viability, actives largely listed as cytotoxic;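 note: NT is the 2HG producing partner of a matched IDH1 knockdown line; potency is the fitted concentration of half-maximal effect; 0% = DMSO-treated cells and -100% = media-only wells without cells; nearly all actives have a fitted effect of over 55% in size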
#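 Luminescent CellTiter-Glo readout after 48 hours of compound exposure at 37 degrees C defined viability of HT-1080-NT cells. Activity was normalized to DMSO wells and cell-free media wells; concentration-response curves were fitted and assigned curve classes.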
# Numbers without * were called inactive; ? = inconclusive; . = no result given. In the library only some 19% were active in any assay of this set; here they are far more common. Unless noted, calls come from the whole dose curve; as a rule, active = well fitted curve in the direction sought with a large enough effect; inconclusive = small, poorly fitted or top-dose-only effect, or another doubt; inactive = no such curve, though single readings can be large; an effect the other way counts as inactive or inconclusive. Unless noted, % is set by controls: 0 for no effect and ±100 for the full control effect.
SMILES,IL-1B inflam inh,HT1080 IDH1KD tx,DT40 TDP1 no CPT,TDP1 cell CPT,ELG1 repair inh,HT1080-NT tox
O=[N+]([O-])c1ccc(O)c(/C=N/Nc2ccccn2)c1,-101.0*,10.3µM*,1.46µM*,1.3µM*,?,11.6µM*
COc1ccc(OC)c(NC(=O)C2(C)CCN2Cc2cccc(OC)c2OC)c1 (stereo not drawn),-15.6,?,14.6µM*,?,.,?
O=C(COc1cccc2ccccc12)NNC(=O)c1cnccn1,14.7,-2.2%,16.4µM*,?,-5.0%,5.0%
CCN1C(=O)[C@H]2[C@@H](c3ccc(-c4ccc(Cl)c(Cl)c4)cc3)N3CCCC[C@@]3(C(=O)OC)[C@H]2C1=O,14.5,29.0%,6.51µM*,10.3µM*,25.2%,0.0%
CCN(CC)S(=O)(=O)c1ccc(N/N=C/c2ccc(O)cc2O)nc1,82.4,?,5.8µM*,4.61µM*,?,?
COc1ccc(-c2ccc(CN3C(C)C(=O)N(Cc4cn(CCC5OCCO5)nn4)CCS3(=O)=O)cc2)cc1OC (stereo not drawn),19.9,7.9%,11.6µM*,18.4µM*,.,12.8%
O=c1[nH]c(SCCOc2ccccc2F)nc2ccccc12,21.1,-5.1%,6.51µM*,2.2%,?,-20.9%
Cc1ccc(-n2c(=O)c3c(c4cc(C)ccc4n3C)n(CC(=O)N3CCCC3)c2=O)cc1,.,.,?,-16.1%,.,.
Cc1nn(CC(=O)Nc2ccc(N3CCOCC3)cc2)c(C)c1Cl,11.8,25.5%,1.2%,-3.0%,0.0%,8.6%
CCn1ncc(/C=C/C(=O)Nc2c(C)nn(Cc3ccc(Cl)cc3Cl)c2C)c1C,?,?,14.6µM*,14.6µM*,-23.6%,?
Cc1ccc(C(=O)NC(C)c2ccc(F)cc2)cc1 (stereo not drawn),12.4,11.3%,-15.1%,-1.2%,-0.2%,9.4%
O=C(Cc1cccc2ccccc12)NCC(=O)N1CCN(Cc2cccc(C(F)(F)F)c2)CC1,-13.0,-22.5%,10.3µM*,10.3µM*,-20.0%,-23.3%
CN(c1ccccc1)c1ncnc2c1cnn2C,.,.,?,-13.9%,.,.
CC(=O)c1ccc(S(=O)(=O)NCC(=O)Nc2nc3ccccc3[nH]2)cc1,0.0,-10.3%,-18.8%,-11.1%,-6.5%,-19.4%
Clc1cccc(CNc2cc(-c3ccccc3)nc3nncn23)c1,.,.,14.6µM*,14.6µM*,.,.
CCN1/C(=C/c2sc(-c3ccccc3C)c[n+]2C)Sc2ccccc21,-99.0*,2.06µM*,0.206µM*,0.259µM*,?,2.06µM*
O=C(N/N=C/c1cccc(NC(=O)c2ccc(Cl)cc2)c1)c1ccc(O)cc1,?,-9.0%,14.6µM*,?,?,-4.5%
CCC(C)(C)NC(=O)C(c1ccccc1F)N(Cc1ccco1)C(=O)c1csnn1 (stereo not drawn),-5.3,-1.4%,?,-18.5%,12.9%,-20.9%
Cc1cc(NC(=O)COC(=O)CNS(=O)(=O)c2c(F)cc(F)cc2Br)no1,?,4.7%,-5.2%,-9.5%,?,21.8%
O=C(Nc1ccc2c(c1)OCO2)C1CC(=O)N(c2ccc3c(c2)OCCO3)C1 (stereo not drawn),25.9,2.6%,-2.5%,8.7%,0.6%,13.7%
O=C(NCCc1csc(-c2ccc(Cl)cc2)n1)c1ccco1,-23.1,?,14.6µM*,?,?,?
CN(C)c1ccc(CC(=O)N2CCCCC2c2cc(C(=O)Nc3ccccc3)no2)cc1 (stereo not drawn),0.0,12.2%,25.9µM*,20.6µM*,.,16.7%
Cc1cc2c(cc1NC(=O)c1ccccc1C)n(C)c(=O)c(=O)n2C,.,.,2.4%,-0.6%,.,.
C[C@@]12C(=O)Nc3ccc(Br)cc3C(=O)N1[C@H]1c3cc(Cl)ccc3OC[C@@H]1[C@@H]2c1ccccc1,-15.7,-11.0%,18.4µM*,?,-12.1%,-15.6%
C=CC(=O)Nc1cccc(Nc2nc(N[C@H]3CC[C@H](N(C)C)CC3)nc3c2ncn3C(C)C)c1,0.0,0.651µM*,0.206µM*,0.146µM*,.,?
SMILES,IL-1B inflam inh,HT1080 IDH1KD tx,DT40 TDP1 no CPT,TDP1 cell CPT,ELG1 repair inh,HT1080-NT tox
C[C@@H]1CN([C@H](C)CO)C(=O)c2cc(NS(=O)(=O)c3ccc(F)cc3)ccc2O[C@@H]1CN(C)Cc1ccc(Cl)c(Cl)c1,-71.9*,?,?,?,?,23.1µM*
Nc1cc2[nH]c(=O)c3ccccc3c2cc1[N+](=O)[O-],-9.4,-26.8%,?,23.1µM*,.,-1.5%
O=C(CSc1nc(-c2cccs2)nc2cc(=O)[nH]n12)Nc1cccc(C(F)(F)F)c1,.,.,1.8%,7.6%,.,.
COc1cc2cc(CCCOC(=O)c3ccco3)oc(=O)c2cc1OC,-0.1,-0.3%,-12.4%,-9.8%,?,6.3%
Cc1cc2nn(-c3ccc(F)cc3)nc2cc1NC(=O)c1cccc2c(Cl)cccc12,.,.,?,2.91µM*,.,.
COC(=O)C(Cc1ccccc1)NC(=O)c1cc(=O)[nH]c2ccccc12 (stereo not drawn),-102.6*,1.3%,-7.9%,?,14.6%,-0.8%
COc1ccc(C(=O)C2CCCN(Cc3ccc4nonc4c3)C2)c(OC)c1 (stereo not drawn),-68.6*,-26.3%,?,11.6µM*,?,-15.0%
CSc1cccc(NC(=O)C2CCN(S(=O)(=O)c3ccc4c(c3)NC(=O)CO4)CC2)c1,?,-14.7%,?,?,-1.2%,-24.1%
O=C(N/N=C/c1ccccc1F)c1csc2c1CCCC2,-11.1,1.4%,?,?,?,-4.1%
CC(C(=O)NC1CCCCC1)N1CCN(S(=O)(=O)c2cccs2)CC1 (stereo not drawn),-5.1,-2.5%,-5.6%,-16.7%,10.4%,-0.2%
O=C(NNC(=O)c1cccc(S(=O)(=O)N2CCCCC2)c1)c1ccccc1,7.9,-1.9%,-2.8%,4.5%,-12.3%,1.3%
CCOc1ccc(N2CC(NC(=O)c3ccc(S(=O)(=O)N4CCOCC4)cc3)CC2=O)cc1 (stereo not drawn),.,.,?,-7.3%,.,.
